Among the data in PubChem BioAssay AID2315 (National Center for Advancing Translational Sciences (NCATS), 2010) are inhibition values, retold here.

Hit rate of the full screen: of about 290,000 compounds, about 27,000 (9.3%) were called active. This is one part of a sample in which actives are shown more often than they occur. No stated cut-off is given here; in the data, active means inhibition mostly above about 28% (no sharp cut-off); inactive means mostly below about 43%.

A short description of the test: A qHTS for Small Molecule Inhibitors of Shiga Toxin. Further: 0% is about no effect. The following applies: Vero cells, Shiga toxin protein synthesis inhibition reporter; at 38.7 µM, stronger effect = higher value. (In general: Quantitative high-throughput screening tests each substance at several concentrations.)
A word on the inhibition: it is the drop in the measured response relative to a control, in per cent. For `COc1ccc(CCNC(=O)CCc2cn(C)c3ccccc23)c(OC)c1`, the inhibition is -3.65% (inactive).

Regarding `COc1ccccc1/C=C1\SC(=O)N(CCC(=O)N(C)C2CCS(=O)(=O)C2)C1=O` (centres undefined), the inhibition is 18.1% (inactive).

Turning to `CN1C(=O)[C@H]2[C@@H](C3CC3)N3C(=O)CN(Cc4ccccc4)C(=O)[C@@]3(C)[C@H]2C1=O`, the inhibition was 1.87% (inactive).

Consider `O=C(Nc1ccc(N2CCCC2=O)cc1)c1cncc(Br)c1`, for which the inhibition was -22% (inactive).

In the case of `CC(C)CNS(=O)(=O)c1ccc(C(=O)Nc2ccc3c(c2)OCO3)cc1`, the inhibition is -14.7% (inactive).

Take `Cn1c(CO)cnc1SCc1ccccc1`: the inhibition was 65.8% (active).

For `O=C(CC1SC(=Nc2ccccc2)N(Cc2ccccn2)C1=O)Nc1cccc(Cl)c1` (centres undefined), the inhibition was 44.2% (active).

On to `CCOC(=O)C1CCN(C(=O)COc2cccc3ccccc23)CC1`, for which the inhibition was 34.7% (active).

Consider `CN(C(=O)CN1C(=O)/C(=C/c2ccc(Cl)cc2)SC1=S)C1CCS(=O)(=O)C1` (centres undefined), for which the inhibition was -7.14% (inactive).

In the case of `Cc1nccn1CC(=O)N/N=C/c1ccc(O)c(O)c1`, the inhibition was -15.2% (inactive).

`Cc1ccc(-n2ncc3c2CC(C)(C)CC3NC(=O)CCc2cnn(C)c2)cc1` (centres undefined): the inhibition is -4.16% (inactive).

`COCCCNC(=O)c1ccc2c(c1)ncn2-c1ccccc1OC`: the inhibition was 41.9% (inactive).

For `COc1cc(NC(=O)C2=CC(c3ccco3)=NS(=O)(=O)N2C)cc(OC)c1OC`, the inhibition was -2.22% (inactive).

As for `CCOC(=O)C1=C(C)NC(=S)NC1c1cccs1` (centres undefined), the inhibition was -11.1% (inactive).

Consider `COc1ccc(-n2nnnc2SCC(=O)Nc2ccccc2)cc1`, for which the inhibition was -15.5% (inactive).

On to `N#C/C(=C/c1ccc(Cl)cc1)NC(=O)c1ccccc1`, for which the inhibition was 69.2% (active).

With `O=C(CCc1ccccc1)NNc1ccc(F)cc1`, the inhibition was -4.35% (inactive).

Turning to `O=C1CSC(=S)N1c1ccc(Cl)c(Cl)c1`, the inhibition was 24.6% (inactive).

For the compound `CCOC(=O)C1=C(C(=O)OCC)C(C(=O)OCC)N(S(=O)(=O)C(F)(F)F)c2ccccc21` (centres undefined), the inhibition was 18.6% (inactive).

Turning to `O=C(C1CCCO1)N1CCN(C(=S)Nc2cccc(Cl)c2)CC1` (centres undefined), the inhibition is -2.49% (inactive).

As to `O=C(Nc1ccccc1C(F)(F)F)c1cc(-c2ccc(O)cc2)on1`, the inhibition is 54.9% (active).

For `Oc1ccc(-c2c(-c3ccccc3)nn3c(C(F)(F)F)cc(C(F)(F)F)nc23)cc1`, the inhibition is -10.8% (inactive).

Take `COc1ccc(-c2cc(=O)oc3cc(OCC(=O)N(C)C4CCS(=O)(=O)C4)ccc23)cc1` (centres undefined): the inhibition was -5.59% (inactive).

For the compound `CC(=O)N(c1ccc2oc(=O)sc2c1)S(=O)(=O)c1ccc(C)cc1`, the inhibition was -13.9% (inactive).

For `COc1ccc(C2NC(=S)NC3=C2CCc2ccccc23)cc1OC` (centres undefined), the inhibition was -17% (inactive).

As for `Cc1oc2c(C)c3oc(=O)c(CC(=O)N[C@@H](CC(C)C)C(=O)N[C@@H](Cc4ccccc4)C(=O)O)c(C)c3cc2c1C`, the inhibition is -6.95% (inactive).

Regarding `Cc1ccc(NC(=O)CCC(=O)N/N=C/c2ccco2)c(C)c1`, the inhibition is 9.07% (inactive).

`Cc1ccc(C(=O)c2ccc(N3CCN(C)CC3)c([N+](=O)[O-])c2)cc1`: the inhibition is 76.3% (active).

Regarding `Cc1ccc(N2CCN(c3ccc([N+](=O)[O-])cn3)CC2)c(C)c1`, the inhibition is -5.14% (inactive).

In the case of `COc1cc(SC)ccc1C(=O)Nc1cc(C)ccn1`, the inhibition was 71.5% (active).

In the case of `Cn1c(CSCC(=O)Nc2ccccc2)nnc1SCc1ccccc1`, the inhibition is 18.4% (inactive).

Consider `N#Cc1ccc(C(=O)Nc2cccc3cccnc23)c(F)c1`, for which the inhibition was -0.419% (inactive).

As to `CCOc1cccc(-n2nnnc2-c2ccc(OC)cc2)c1`, the inhibition is 0.378% (inactive).

Take `N#C/C=C1\Sc2ccccc2C(=O)N1CC(=O)N1CCN(S(=O)(=O)c2ccccc2)CC1`: the inhibition was 122% (active).

In the case of `CCOC(=O)Nc1ccc(S(=O)(=O)N(C)C(C)C)cc1`, the inhibition was -22.3% (inactive).

For `COc1ccc(-c2cc(C(=O)N3CCN(c4ccc(F)cc4)CC3)no2)cc1`, the inhibition was 11.7% (inactive).

In the case of `Nc1nc(NC(=O)/C=C/c2ccccc2)nn1-c1ccccc1`, the inhibition is 27% (inactive).

As to `CCOc1ccc(S(=O)(=O)N2CCC(C(=O)NCc3ccccn3)CC2)cc1Cl`, the inhibition was 3.21% (inactive).

In the case of `Cc1cc(CN(C)C(=O)c2cc(COc3ccc(C)c(C)c3)on2)n[nH]1`, the inhibition is 59.9% (active).

With `COc1ccc(-c2cc(=O)oc3cc(OCC(=O)N[C@@H](Cc4c[nH]c5ccccc45)C(=O)O)ccc23)cc1`, the inhibition was 1.78% (inactive).

Consider `Oc1ccccc1N1CCN(C(=S)NCc2ccccc2)CC1`, for which the inhibition was 76.8% (active).

For the compound `C=CCN1C(=NC(=O)COc2ccccc2)SC2CS(=O)(=O)CC21` (centres undefined), the inhibition is -9.63% (inactive).

In the case of `CC(NC(=O)c1cc(=O)[nH]c2ccccc12)c1ccc(F)cc1F` (centres undefined), the inhibition is 9.23% (inactive).

For the compound `O=C(CN1CCN(S(=O)(=O)c2ccc(F)cc2)CC1)NC1CC1`, the inhibition was -30.6% (inactive).

Regarding `CCOc1ccc(C(C(=O)NCCOC)N(CCOC)C(=O)CCC(=O)Nc2ccccn2)cc1` (centres undefined), the inhibition was -13.1% (inactive).

For `CCc1ccc(Oc2coc3cc(OC(=O)c4cc5ccccc5oc4=O)ccc3c2=O)cc1`, the inhibition was 22.7% (inactive).

As for `O=C(Cn1cnc2c(cnn2-c2ccc(F)cc2)c1=O)NCCc1ccccc1`, the inhibition was -0.429% (inactive).

As to `N#Cc1c(-c2ccccc2)c(-c2ccccc2)n[nH]c1=O`, the inhibition is -6.49% (inactive).

For the compound `Cc1ccc2c(c1)N(CC(=O)N1CCOCC1)C(=O)CO2`, the inhibition is -3.54% (inactive).

Regarding `O=C(NCc1cccs1)c1ccc(CS(=O)Cc2ccccc2Cl)o1` (centres undefined), the inhibition is -8.99% (inactive).

For the compound `CCOc1ccc(NC(=O)CC(Cc2ccc(Cl)cc2)C(=O)O)cc1` (centres undefined), the inhibition is -2.62% (inactive).

As for `COCCCNc1nc2ccccc2nc1NS(=O)(=O)c1ccc(F)cc1`, the inhibition was 2.37% (inactive).

Turning to `CCc1ccc2c(c1)C(c1ccc([N+](=O)[O-])cc1)=NNC(c1ccccc1)=N2`, the inhibition was 31.4% (inactive).

For the compound `COc1cc(OC)cc(C(=O)Nc2ccc(-c3nc4ccccc4o3)c(O)c2)c1`, the inhibition was 35.4% (inactive).

For the compound `Cc1cccc(NC(=O)Nc2nnc(-c3ccccc3)o2)c1`, the inhibition is -5.35% (inactive).

With `COc1ccc2[nH]c(=O)c(C3c4cc(OC)c(OC)cc4CCN3C(=O)c3ccco3)cc2c1` (centres undefined), the inhibition was -3.2% (inactive).

Consider `CC(=O)NC(CC(=O)Nc1cccc(S(=O)(=O)N2CCCC2)c1)c1ccccc1` (centres undefined), for which the inhibition is -34.1% (inactive).

Consider `S=c1[nH]nc(-c2cccnc2)n1/N=C/C(Cl)=C\c1ccccc1`, for which the inhibition was 48.2% (inactive).

Turning to `O=C(CN1C(=O)S/C(=C\c2ccccc2F)C1=O)NCCCn1ccnc1`, the inhibition was 1.8% (inactive).

For `COc1cccc(N2C(=O)CN(Cc3ccccc3)C2=S)c1`, the inhibition was 24.3% (inactive).

In the case of `O=C(O)c1cc2c(cc1NC(=O)c1c(F)cccc1Cl)OCCCO2`, the inhibition was -14.4% (inactive).

For the compound `CC(NS(=O)(=O)c1ccc(Cl)cc1)C(=O)Nc1ccc2c(c1)OCCO2` (centres undefined), the inhibition is -5.73% (inactive).

With `Cc1ccc(N2CCN(C3=NC(=O)/C(=C\c4cccs4)S3)CC2)cc1`, the inhibition is -4.1% (inactive).

Regarding `COc1ccc2cc(C(=O)C3CCCN(C(=O)c4sc(C)nc4C)C3)ccc2c1` (centres undefined), the inhibition is 15.6% (inactive).

With `O=C(COC(=O)c1ccc(Oc2ccccc2)cc1)Nc1nnc(-c2ccccc2)o1`, the inhibition is 6.93% (inactive).

As for `CCCNC(=O)c1c(Cl)cnn1-c1ccc(C)cc1`, the inhibition was 59.9% (active).

Regarding `Cc1ccc(NC(=O)[C@H](Cc2ccccc2)NC(=O)C2CCNCC2)cc1`, the inhibition was -0.595% (inactive).

Regarding `COc1ccc(/C=C2\SC(=O)N(CCC(=O)NC3CCS(=O)(=O)C3)C2=O)cc1` (centres undefined), the inhibition is 65.1% (active).

In the case of `COc1ccc(-c2nc3cc([N+](=O)[O-])ccc3o2)cc1OC`, the inhibition was 27.9% (inactive).

Regarding `CCN(CC)S(=O)(=O)c1ccc(N2CCOCC2)c(NC(=O)C2CSC3(C)CCC(=O)N23)c1` (centres undefined), the inhibition is -6.24% (inactive).

For `O=C(O)CCC(=O)Nc1ccc(OCC2CCCO2)cc1` (centres undefined), the inhibition is 4.1% (inactive).

As to `Cc1nc(-c2ccc(F)cc2)c(CC(=O)N2CCN(S(=O)(=O)c3ccc(F)cc3)CC2)s1`, the inhibition was 26.6% (inactive).

On to `Cc1ccc(-c2nc(-c3ccncc3)no2)c(C)c1`, for which the inhibition is 80.3% (active).

In the case of `COCCNC(=S)N(CCc1c(C)[nH]c2ccc(C)cc12)Cc1cccnc1`, the inhibition is 3.9% (inactive).

Turning to `Cc1ccc(NC(=O)O/N=C/c2cccc([N+](=O)[O-])c2)cc1`, the inhibition is 70.8% (active).

On to `C=CCNC(=O)c1ccccc1SCc1c(C)noc1C`, for which the inhibition is -38.8% (inactive).

As for `CCOC(=O)N1CCN(C(=O)CSc2ccc(Cl)cc2)CC1`, the inhibition is 93.2% (active).

On to `CCOC(=O)Nc1ccc(NC(=O)OCC)cc1`, for which the inhibition was 52.3% (active).

With `Cc1ccc(OCC(=O)Nc2ccc(-c3nnc(-c4ccco4)o3)cc2)cc1`, the inhibition was 22.1% (active).

Turning to `CC(NC(=O)C(=O)NN=C1CCC(C(C)(C)C)CC1)c1ccccc1` (centres undefined), the inhibition is -9.73% (inactive).

On to `Cn1nnnc1SCC(=O)Nc1nc2ccccc2s1`, for which the inhibition is 25.2% (inactive).

As to `CCc1ccc(-c2nc(SCC(=O)NC3CCCC3)n[nH]2)cc1`, the inhibition is 22.7% (active).

Regarding `CC(NC(=O)CCCC1CCCCC1)c1ccc(S(N)(=O)=O)cc1` (centres undefined), the inhibition was -5.49% (inactive).

As to `O=C(CN1CCN(c2ccc(F)cc2)CC1)Nc1ccccc1`, the inhibition is -6.95% (inactive).

`Cc1cccc(C(=O)NCCCN(C)CCCNC(=O)c2cccc(C)c2)c1`: the inhibition is -6.03% (inactive).

Take `O=C(NCCN1CCOCC1)c1ccc2c(c1)ncn2C1CCCC1`: the inhibition is -8.3% (inactive).

With `Cn1ncc(Br)c1C(=O)NCc1cccs1`, the inhibition was 20.7% (inactive).

For `CCCN1CCC(=O)N(C(CSc2ccc(OC)cc2)Cc2ccccc2)CC1` (centres undefined), the inhibition is -5.53% (inactive).

Take `COc1ccccc1C(=O)N(C1=NC(C)CS1)c1ccc(Cl)cc1` (centres undefined): the inhibition was -5.01% (inactive).

With `Cc1sc2ncn(CC(=O)NCCN(C)C)c(=O)c2c1S(=O)(=O)N1CCC(C)CC1`, the inhibition was 106% (active).

As to `COc1cc(/C=N/n2c(C)n[nH]c2=S)ccc1OCc1ccccc1`, the inhibition was -16.6% (active).

Take `Cc1ccc(-c2nc3ccccc3[nH]c2=O)cc1`: the inhibition is 21.4% (inactive).

`O=C(Nc1ccc(F)cc1)c1ccc(S(=O)(=O)NCc2cccnc2)cc1`: the inhibition was 27.5% (inactive).

Consider `COc1ccc(C2CC(c3cccs3)=NN2c2ccc(F)cc2)cc1OC` (centres undefined), for which the inhibition was 26.5% (inactive).
